This is an account of results in PubChem BioAssay AID493170 (National Center for Advancing Translational Sciences (NCATS), 2011).

Inconclusive results are not listed. Values without a mark were called inactive. Activity calls are given as the source filed them. Calls follow the shape of the dose curve; as a rule, active = well fitted inhibition curve with a large enough effect; inconclusive = small, poorly fitted or top-dose-only effect, or effect the other way; inactive = flat fitted curve, though single readings scatter.
% is scaled to controls: 0 for no effect and ±100 for the full control effect; potency is read from the fitted curve at half-maximal effect.

In this test the target is Ubiquitin carboxyl-terminal hydrolase 2 (Homo sapiens) (UniProt O75604). Description: Ub-rhodamine 110 based assay for inhibitors Ubiquitin-specific Protease USP2a. Also: nearly all actives have a fitted effect of over 50% in size. Particulars: USP2a Ub-rhodamine110 cleavage, fluorescence; series mostly up to 38.3 µM; activity change, negative = inhibition: at the top concentration. Summed up: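 Kinetic fluorescence (485/531 nm) read each minute over 7 min after adding Ub-Rhod110 (150 nM final) to USP2a (5 nM final). The enzyme had 30 min RT exposure to compounds beforehand in Tris pH 8.0 buffer with CaCl2, CHAPS and beta-ME.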
Sequence of Ubiquitin carboxyl-terminal hydrolase 2 (Homo sapiens) (O75604 whole entry, looked up): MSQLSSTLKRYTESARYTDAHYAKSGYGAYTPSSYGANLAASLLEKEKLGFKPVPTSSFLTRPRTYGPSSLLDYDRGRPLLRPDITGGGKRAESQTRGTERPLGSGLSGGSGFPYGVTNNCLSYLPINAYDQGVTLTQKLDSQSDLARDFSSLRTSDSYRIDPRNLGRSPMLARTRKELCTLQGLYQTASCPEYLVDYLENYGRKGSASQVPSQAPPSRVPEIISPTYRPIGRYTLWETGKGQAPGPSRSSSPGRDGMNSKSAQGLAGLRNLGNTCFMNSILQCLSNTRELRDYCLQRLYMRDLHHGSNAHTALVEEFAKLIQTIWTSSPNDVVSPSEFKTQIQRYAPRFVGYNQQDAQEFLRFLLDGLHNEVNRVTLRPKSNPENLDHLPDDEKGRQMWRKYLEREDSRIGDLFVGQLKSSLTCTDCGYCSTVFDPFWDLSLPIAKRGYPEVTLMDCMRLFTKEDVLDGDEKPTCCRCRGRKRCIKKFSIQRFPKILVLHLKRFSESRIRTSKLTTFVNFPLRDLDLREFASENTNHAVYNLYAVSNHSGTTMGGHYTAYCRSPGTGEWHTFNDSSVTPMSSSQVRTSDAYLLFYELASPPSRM
For the compound `Cc1ccc(C(=O)Oc2coc(CSc3nnc(NC(=O)c4cccs4)s3)cc2=O)cc1`, the Potency is 11.2 µM (active).

With `NS(=O)(=O)c1ccc(NC(=O)CN2CCCCC2)cc1`, the “activity change, negative = inhibition” value is 0.599%.

Take `CC[C@]12c3[nH]c4cc(-c5ccco5)ccc4c3CCN1C(=O)[C@@H](CC(=O)NC/C=C(\C)CCC=C(C)C)C[C@@H]2C(=O)N1CCN(C(=O)C2CC2)CC1`: the “activity change, negative = inhibition” value was -21%.

Turning to `COc1ccc(NC(=O)CSc2nnc(-c3ccccc3Cl)n2Cc2ccco2)c(OC)c1`, the “activity change, negative = inhibition” value is -3.93%.

With `COc1ccc(-c2noc(CSc3nnc(Cc4ccccc4)n3-c3ccc(Cl)cc3)n2)cc1`, the “activity change, negative = inhibition” value was -20.3%.

For `Cc1cc(C(C)(C)CC(C)(C)C)ccc1OCCOCC[N+](C)(C)Cc1ccccc1`, the “activity change, negative = inhibition” value was -5.87%.

On to `CCOC(=O)C(=O)Nc1nc(-c2ccc3c(c2)CCN3C(=O)C2CC2)c(C)s1`, for which the “activity change, negative = inhibition” value was -16.4%.

Take `CC(=O)OCC(=O)Nc1ccc(Cl)cc1Cl`: the “activity change, negative = inhibition” value is -6%.

For `Cc1cccc(C)c1-n1cccc1/C=C1\SC(=S)N(c2cccc(C(=O)O)c2)C1=O`, the Potency was 7.94 µM (active).

On to `COC1=CCC2([N+](=O)[O-])CN(CCO)CC1([N+](=O)[O-])C2` (centres undefined), for which the “activity change, negative = inhibition” value is 3.44%.

For the compound `CCCOc1ccc(/C=C2\SC(=S)N(CC3CCCO3)C2=O)cc1` (centres undefined), the “activity change, negative = inhibition” value is -7.91%.

For the compound `FC(F)(F)C1=Nc2cccc3cccc(c23)N1`, the “activity change, negative = inhibition” value was -37.2%.

For `CCc1cc2c(=O)c(-c3nc4ccccc4n3C)coc2c(CN2CCCCC2C)c1O` (centres undefined), the “activity change, negative = inhibition” value was -20.5%.

With `CC(C)(C)[C@H]1COC(=O)[C@@H](Cc2ccc(F)cc2)C/C=C\C[C@@H](CC(=O)N[C@@H](CO)Cc2ccccc2)C(=O)N1`, the “activity change, negative = inhibition” value is 0.71%.

For `COc1cc(OC)cc(-c2c(C#Cc3ccsc3)c3cc(-c4ccc(OC)c(F)c4)ccc3n2C)c1`, the “activity change, negative = inhibition” value is -6.24%.

As for `CC(=O)c1ccc(Nc2ncnc3c2oc2ccccc23)cc1`, the “activity change, negative = inhibition” value is -4.39%.

As to `O=C(COC(=O)c1ccc(F)c(S(=O)(=O)N2CCOCC2)c1)c1ccccc1`, the “activity change, negative = inhibition” value is -0.0271%.

For the compound `CC1=NN(c2ccc(C(=O)O)cc2)C(=O)/C1=C\c1ccc(OC(=O)c2cccs2)cc1`, the “activity change, negative = inhibition” value is -21.7%.

`COc1cccc(NC(=O)Cc2ccccc2)c1`: the “activity change, negative = inhibition” value was 1.85%.

For `O=C(CSCCO)Nc1cccc2ccccc12`, the “activity change, negative = inhibition” value was -9.63%.

For the compound `O=C(NC(=S)N1CCCc2ccccc21)c1ccc([N+](=O)[O-])cc1`, the “activity change, negative = inhibition” value was -8.15%.

On to `C[C@@H]1CN([C@H](C)CO)C(=O)Cc2cc(NS(=O)(=O)c3ccc(Cl)cc3)ccc2O[C@H]1CN(C)Cc1ccc(C(F)(F)F)cc1`, for which the Potency was 10 µM (active).

In the case of `Cc1n[nH]c(C)c1S(=O)(=O)N1CCCC(C(=O)Nc2nccs2)C1` (centres undefined), the “activity change, negative = inhibition” value is 19.5%.

For `Cn1c(SCc2nc3ccccc3s2)nnc1-c1cccs1`, the “activity change, negative = inhibition” value is -11.3%.

On to `O=C1c2ccccc2C(=O)N1CCC1=CCCCC1`, for which the “activity change, negative = inhibition” value is -8.94%.

Consider `O=C(CSc1nc(O)cc(=O)n1-c1ccccc1)NC1CCCCC1`, for which the “activity change, negative = inhibition” value was -15.7%.

Take `CC1=CC(C)(C)N(C(=O)c2ccccc2)c2ccccc21`: the “activity change, negative = inhibition” value was -14.4%.

Consider `Cc1ccccc1N=C1NC(=O)CS1`, for which the “activity change, negative = inhibition” value was 1.95%.

With `C[C@@H]1CN([C@@H](C)CO)C(=O)c2cc(NC(=O)CCC(F)(F)F)ccc2O[C@H]1CN(C)S(=O)(=O)c1ccc(Cl)cc1`, the “activity change, negative = inhibition” value is -7.59%.

Take `COc1cccc(C(=O)NC(C)c2ccc(-c3ccccc3)cc2)c1OC` (centres undefined): the “activity change, negative = inhibition” value is -7.15%.

For the compound `Cc1ccc(C(=O)N(C)CC(=O)Nc2cccc(C)c2C)o1`, the “activity change, negative = inhibition” value is -0.589%.

For `Cc1ccc(C(C)C)c(OCc2nn(CC(=O)c3ccc(OC(F)F)cc3)c3[n+]2CCCCC3)c1`, the “activity change, negative = inhibition” value was -4.28%.

In the case of `CC12CN3CC(C)(CN(C1)C3c1ccc(Cl)cc1Cl)C2O` (centres undefined), the “activity change, negative = inhibition” value was -1.96%.

Consider `COc1ccccc1NC(=O)N1CCN(c2ccccn2)CC1`, for which the “activity change, negative = inhibition” value was -6.78%.

For the compound `CCCCC(OC(=O)c1cc2occc2n1C)C(=O)NCC1CCCO1` (centres undefined), the “activity change, negative = inhibition” value was -5.56%.

With `O=C(NN1C(=O)/C(=C/C=C/c2ccco2)SC1=S)c1ccncc1`, the Potency is 10 µM (active).

`COc1cccc(OC)c1-c1nn2c(-c3cc(-c4ccccc4)n[nH]3)nnc2s1`: the Potency is 6.31 µM (active).

In the case of `CCCSCCCNC(=O)CC1Oc2ccccc2NC1=O` (centres undefined), the “activity change, negative = inhibition” value was -16.1%.

For `O=C(Nc1ncccc1Cl)c1cccc(F)c1`, the “activity change, negative = inhibition” value is 3.44%.
